Rows were chosen to be rich in hits. Some 1.3% of all compounds tested hit in one or more screens of this group.
EBV gp42 inh – EBV gp42 inhibition | Q1HVG2 | Fluorescence polarization binding assay, mP read-out | inhibition, % (tested at 21.74 µM) | 220,000 tested, 0.42% active; in the data active = inhibition above about 50%
Target sequence (Q1HVG2 whole entry, looked up): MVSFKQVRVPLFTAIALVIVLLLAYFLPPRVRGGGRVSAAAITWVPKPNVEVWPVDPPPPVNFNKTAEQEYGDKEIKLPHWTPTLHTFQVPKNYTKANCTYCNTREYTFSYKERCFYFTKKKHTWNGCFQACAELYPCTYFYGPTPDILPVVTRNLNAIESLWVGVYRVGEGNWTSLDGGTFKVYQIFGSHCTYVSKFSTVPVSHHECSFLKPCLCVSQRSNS
MCL1-BIM inh – inhibitors of human MCL1 binding to BIM-BH3 peptide | 320,000 tested, 0.68% active | GST-MCL1 / FITC-Bim-BH3 fluorescence polarization | inhibition, % at 10.9 µM;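 active = inhibition above the mean inhibition of all tested compounds plus 3 SD, set per campaign, cut at about 40% in these data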;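 also: 0% = DMSO wells and 100% = unlabeled Bim-BH3 peptide control; higher means more loss of mP so more displacement of Bim peptide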
Target sequence (Q07820 whole entry, looked up): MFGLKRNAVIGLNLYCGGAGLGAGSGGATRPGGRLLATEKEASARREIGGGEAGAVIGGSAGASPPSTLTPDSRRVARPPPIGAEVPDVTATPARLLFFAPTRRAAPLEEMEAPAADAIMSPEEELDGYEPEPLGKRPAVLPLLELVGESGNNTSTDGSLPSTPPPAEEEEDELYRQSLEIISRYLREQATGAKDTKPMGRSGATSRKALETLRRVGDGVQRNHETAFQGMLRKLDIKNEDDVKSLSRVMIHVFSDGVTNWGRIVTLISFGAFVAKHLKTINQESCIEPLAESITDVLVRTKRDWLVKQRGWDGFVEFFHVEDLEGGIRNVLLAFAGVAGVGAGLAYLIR
MEX-5 binding – C. elegans MEX-5 TCR-2 RNA binding activity; Q9XUB2; MEX-5/FITC-TCR2 RNA binding, fluorescence polarization; stronger effect = lower value; activity score (negative = inhibition of binding), % at 10 µM; 300,000 tested, 0.38% active;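 active = inhibition past about -25% in most replicates, and total fluorescence under double the plate's negative control median, limit read from the data; inconclusive = replicates evenly split on the limit, or fluorescence at least double controls; inactive = too little inhibition in most replicates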;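 also: 0% = DMSO and -100% = 5 µM competing unlabeled TCR2 RNA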
BCLXL inh – blocks human Bcl-xL binding to Bim BH3 peptide | Q07817 | GST-Bcl-xL / FITC-Bim BH3 peptide fluorescence polarization | inhibition, % at 10.9 µM | 320,000 tested, 0.7% active;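 active = inhibition above the mean of all tested compounds plus 3 SD, cutoff set per campaign, cut at about 30% in these data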;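 also: 0% = DMSO wells and 100% = unlabeled Bim-BH3 peptide competitor; inhibitors lower millipolarization by displacing the labeled peptide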
GLD-1 TGE inh – GLD-1-TGE RNA interaction inhibition (C. elegans); purified GLD-1 + fluorescein TGE RNA, fluorescence polarization; 320,000 tested, 0.44% active; Q17339; inhibition, % at 5.96 µM;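 active = percent inhibition above a per-plate cutoff, the plate mean of test compounds plus 3 SD, cut at about 30% in these data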;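 also: 0% = DMSO wells with GLD-1 and probe and 100% = wells lacking GLD-1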
BCLXL inh confirm – counter-screen for MCL1 inhibitors: confirmation of human Bcl-xL inhibitors. 1,700 tested, 54% active. inhibition, % at 10.9 µM. AID 2166. shares compounds with MCL1-BIM inh. GST-Bcl-xL / FITC-Bim BH3 peptide FP binding;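 active = inhibition above a cutoff equal to the mean inhibition of all tested compounds plus 3 SD, cut at about 30% in these data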;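 also: 0% = DMSO wells and 100% = unlabeled Bim BH3 control peptide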
MCL1 inh confirm – MCL1-BIM-BH3 interaction inhibition, confirmation | 1,700 tested, 61% active | AID 2168 | GST-MCL1 / FITC-Bim-BH3 fluorescence polarization | inhibition, % at 10.9 µM | shares compounds with MCL1-BIM inh;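 active = inhibition above the average of all tested compounds plus 3 SD, cut at about 40% in these data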;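 also: 0% = DMSO wells and 100% = unlabeled Bim-BH3 control peptide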
Active calls of the source: *; ? = inconclusive; nt = not tested or not shown; + = active, no number; ! = not confirmed by another sample.

SMILES	EBV gp42 inh	MCL1-BIM inh	MEX-5 binding	BCLXL inh	GLD-1 TGE inh	BCLXL inh confirm	MCL1 inh confirm
CN1CCc2cccc3c2[C@@H]1Cc1ccc(O)c(O)c1-3	0	71*	nt	49*	11	13	29
COC1Cc2ccccc2N(C(N)=O)c2ccccc21 (centres undefined)	nt	-4	-2	0	5	nt	nt
Cc1nnc(SCC(=O)Nc2sccc2C#N)s1	nt	53*	1	29	8	20	22
Cc1nnc(SCC2=C(C(=O)O)N3C(=O)C(NC(=O)Cn4cnnn4)C3SC2)s1 (centres undefined)	nt	12	0	15	9	nt	nt
CCCN1C(=O)/C(=C/c2ccc(C)o2)SC1=Nc1ccc(OCC)cc1	-12	10	-8	3	6	nt	nt
NC1=NC(=O)/C(=C/c2ccc(-c3ccc(S(N)(=O)=O)cc3)o2)S1	nt	50*	-40*	24	5	41*	39
COc1cc2c3nnc(-c4ccc(F)cc4)c-3cn(Cc3cccc(C)c3)c2cc1OC	-8	99*	?	96*	50*	85*	90*
N=C1/C(=C\c2ccc(SCc3ccco3)o2)C(=O)N=C2SC=NN12	-4	63*	-34*	51*	21	50*	68*
CCc1cc(=O)oc2cc(C)c(CN3CCCC3)c(O)c12	10	72*	-1	33*	14	52*	88*
Cc1ccc(C)c(S(=O)(=O)Nc2cc(SCC(=O)O)c(O)c3ccccc23)c1	-6	36	nt	24	14	nt	nt
COC(=O)c1c(Cl)c2n3ccccc3c(C)c(-c3ccccc3)c-2c1C(=O)OC	97*	+	-41*	172*	179*	37*	35
COc1cccc2c(N/N=C/c3ccc(O)c(O)c3)cc(C)nc12	nt	41*	-6	19	7	51*	73*
CCc1ccc(OCCCCN(C)Cc2ccccc2)cc1	nt	11	1	3	-8	nt	nt
COC(=O)c1cc(O)cc(OC)c1Oc1cc(C)cc(O)c1C(=O)O	-6	73*	nt	21	6	20	76*
O=C(Cc1ccc(S(=O)(=O)N2CCOCC2)s1)Nc1ccc2c(c1)CCC2	-18	1	1	3	-4	nt	nt
COc1cc(Cl)c(C)cc1NC(=O)CSc1sc2c(O)cc(=O)[nH]c2c1C#N	nt	43*	1	12	0	11	14
COc1ccc(C2=NOC(CNC(=S)N3CCOCC3)C2)cc1 (centres undefined)	-14	4	0	3	1	nt	nt
CCOC(=O)C1CCN(C(=O)Nc2ccc3nc(-c4ccco4)c(-c4ccco4)nc3c2)CC1	50	143*	-4	101*	56*	68*	100*
COc1ccc(-c2csc(C3=C(O)CN(C(C)C)C3=N)n2)cc1OC	-11	4	1	15	-3	nt	nt
Cc1ccc2c(c1C)NC(C(=O)O)C1CC=CC21 (centres undefined)	87*!	76*	-1	48*	-1	47*	89*
Cn1c(=O)c(Nc2ccc(O)cc2)c2c3c(cccc31)C(=O)c1ccccc1-2	127*	+	-16	164*	155*	163*	+
CC1(C)Cc2cccc(OCC(=O)NCCc3ccc(S(N)(=O)=O)cc3)c2O1	nt	195*	nt	35*	21	-3	-6
Cn1ccnc1SCC(=O)c1cccc(C(F)(F)F)c1	nt	2	0	-3	-2	nt	nt
CCOC(=O)c1ccc(S(=O)(=O)Nc2ccc3cn[nH]c3c2)cc1	-32	-4	-2	-2	2	nt	nt
Cc1ccc2nc3c(cc(C(=O)NCC4CCCO4)c(=N)n3CCCOC(C)C)c(=O)n2c1 (centres undefined)	-19	1	nt	6	7	nt	nt
SMILES	EBV gp42 inh	MCL1-BIM inh	MEX-5 binding	BCLXL inh	GLD-1 TGE inh	BCLXL inh confirm	MCL1 inh confirm
Cc1ccccc1N=Cc1c(O)n(-c2nccs2)c(=O)c2ccccc12	2	10	-16	8	2	nt	nt
COc1cc(C2C3=C(CCCC3=O)Nc3[nH]n(-c4ccccc4)c(=O)c32)ccc1OC(C)=O (centres undefined)	-5	-3	0	-4	11	nt	nt
Cc1ccc(C(=O)CNc2cc(C)ccc2C)cc1	nt	-1	-3	3	-1	nt	nt
CN(CC1CCOCC1)C(=O)CC1C(=O)NCCN1Cc1cccc(C(F)(F)F)c1 (centres undefined)	nt	nt	0	nt	nt	nt	nt
O=C1c2cccc3c(O)ccc(c23)C(=O)N1Cc1ccccc1	187*	+	?	+	+	+	+
Cc1ccc(/C=N/NC(=O)C(C)Oc2ccccc2[N+](=O)[O-])s1 (centres undefined)	1	-8	1	-2	0	nt	nt
CC1(C)c2ccccc2N2CC(=O)N(CC(N)=O)C21C (centres undefined)	2	106*	8	97*	85*	75*	103*
NC(=S)n1[nH]c(-c2ccc([N+](=O)[O-])cc2)c(N=Nc2ccccc2[N+](=O)[O-])c1=O	36	nt	nt	nt	nt	nt	nt
CCn1c(/C=C/c2cc[n+](C)cc2)nc2ccccc21	nt	75*	-3	74*	20	65*	65*
O=C(COc1cccnc1[N+](=O)[O-])Nc1ncc(Cl)cc1Cl	nt	78*	nt	64*	31	61*	98*
CCOc1ccc(NS(=O)(=O)c2cccc(C(=O)N(C)Cc3ccco3)c2)cc1	nt	3	nt	0	2	nt	nt
Cc1oc(C(N)=O)nc1-c1ccccc1	-3	48*	1	9	2	6	11
O=C(/C=C/c1ccc(Cl)c([N+](=O)[O-])c1)Nc1ccc(N2CCCC2)cc1	37	47*	-5	0	0	17	43*
CCOC(=O)c1cnc2cc(C)ccn2c1=O	-7	0	5	3	5	nt	nt
CN(C)C=Nc1nonc1-c1ccccc1	-4	-5	1	5	0	nt	nt
COc1ccc(C2C(C(=O)c3ccco3)=C(O)C(=O)N2c2nnc(C)s2)cc1 (centres undefined)	43	32	-6	26	24	nt	nt
